T cruzi growth-1: blocks T. cruzi growth in NIH3T3 culture | T. cruzi beta-gal in NIH3T3, GalScreen luminescence, 90 h | inhibition, % at 8.34 µM | 77,000 compounds, 5.9% hits | AID 624255;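 active = mean inhibition above about 93%, with at least 55% of replicates each passing it, limit read from the data, passing the limit was not always enough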
Pf Dd2 growth: inhibitors of Plasmodium falciparum Dd2 growth | P. falciparum Dd2 growth, SYBR Green, 72 h; active compounds read low | activity change, % at 10 µM | 94,000 compounds, 2.3% hits | AID 1159554; in the data active = activity change below about -80%
C diff growth: blocks growth of Clostridium difficile | Clostridium difficile clinical isolate growth, OD600, 24 h; active compounds read low | growth activity, negative = inhibition, % at 16 µg/mL (by protocol) | 86,000 compounds, 0.25% hits;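 active = mean growth activity at or below -80% and every replicate also at or below -80%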
T cruzi growth-2: blocks T. cruzi growth in NIH3T3 host cells. shares compounds with T cruzi growth-1. T. cruzi beta-gal in NIH3T3, GalScreen luminescence, 90 h. inhibition, % at 8.35 µM. 5,600 compounds, 72% hits. AID 651739;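 active = mean replicate inhibition above about 95% and at least 55% of replicates individually reaching it, limit read from the data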
T cruzi growth-3: inhibitors of T. cruzi proliferation; 5,600 compounds, 21% hits; shares compounds with T cruzi growth-1; T. cruzi beta-gal in NIH3T3, GalScreen luminescence, 90 h; inhibition, % at 2.09 µM;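 active = mean inhibition above about 95%, with at least 55% of replicates also reaching it, limit read from the data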
NIH3T3 tox: NIH/3T3 (mouse) viability loss; 5,600 compounds, 14% hits; NIH/3T3 viability, CellTiter-Glo ATP luminescence, 90 h; cytotoxicity (signal decrease), % at 8.35 µM; shares compounds with T cruzi growth-1;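 active = mean signal decrease across replicates above about 35% based on untreated-well scatter, with enough replicates individually passing, limit read from the data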
3T3 cytotox 2: cytotoxicity in mouse NIH/3T3 fibroblasts | NIH/3T3 viability, CellTiter-Glo ATP luminescence, 90 h | AID 651744 | inhibition, % at 24.9 µM | 5,600 compounds, 56% hits | shares compounds with T cruzi growth-1;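 active = mean loss of cell viability signal at or above a set limit, and enough replicates individually reaching it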
Each line names hits and unclear results; the compound was inactive in the other large screens (follow-up assays come after a bar, where shown); ! = a repeat was not active. This is a sample that favours compounds with a hit; in the whole collection about 6.7% have one here.

C[C@@H]1CN([C@@H](C)CO)C(=O)Cc2cc(NC(=O)Cc3ccccc3)ccc2O[C@H]1CN(C)Cc1ccc2c(c1)OCO2	none
COc1ccc(NC(=O)N(C)C[C@@H]2Oc3c(NC(=O)Nc4ccccc4)cccc3C(=O)N([C@H](C)CO)C[C@@H]2C)cc1	none
COc1ccc(S(=O)(=O)N(C)C[C@H]2Oc3cc(C#CC4CCCCC4)ccc3S(=O)(=O)N([C@@H](C)CO)C[C@@H]2C)cc1	none (no result: C diff growth)
CC(C)NC(=O)N(C)C[C@@H]1OCCCC[C@@H](C)Oc2ccc(NS(=O)(=O)c3ccc(F)cc3)cc2C(=O)N([C@@H](C)CO)C[C@@H]1C	none (no result: Pf Dd2 growth)
O=C(C[C@H]1CC[C@@H]2[C@H](COC[C@@H](O)CN2S(=O)(=O)c2ccccc2)O1)N1CCOCC1	none
CC(C)NC(=O)N(C)C[C@H]1Oc2cc(C#Cc3cccc(F)c3)ccc2S(=O)(=O)N([C@H](C)CO)C[C@H]1C	none
C[C@@H]1CN([C@@H](C)CO)C(=O)c2cc(NC(=O)Nc3ccc4c(c3)OCO4)ccc2O[C@@H](C)CCCCO[C@H]1CN(C)C(=O)Cc1ccccc1	none
CCCN1C[C@@H](C)[C@@H](OC)CN(C)C(=O)c2ccc(NC(=O)Nc3ccccc3F)cc2OC[C@H]1C	none (no result: C diff growth)
N#Cc1cccc(-c2ccc3c(c2)[C@H]2[C@H](CCN2C(=O)c2ccc4c(c2)OCO4)[C@@H](CO)N3)c1	T cruzi growth-1 97.5 | T cruzi growth-2 102.9 | T cruzi growth-3 99.7 | NIH3T3 tox inactive | 3T3 cytotox 2 37.4
C[C@@H]1CCCCO[C@H](CN(C)S(=O)(=O)c2ccc(Cl)cc2)[C@@H](C)CN([C@@H](C)CO)C(=O)c2cc(NC(=O)Nc3ccc4c(c3)OCO4)ccc2O1	T cruzi growth-1 102.7, Pf Dd2 growth -82.8 | T cruzi growth-2 108.0 | T cruzi growth-3 103.7 | NIH3T3 tox inactive | 3T3 cytotox 2 inactive
C[C@H](CO)N1C[C@H](C)[C@@H](CN(C)Cc2ccc(C(=O)Nc3ccccc3N)cc2)Oc2c(cccc2N(C)C)C1=O	T cruzi growth-1 inconclusive | T cruzi growth-2 101.5 | T cruzi growth-3 inactive | NIH3T3 tox inactive | 3T3 cytotox 2 33.0
COc1cccc(C(=O)Nc2ccc3c(c2)C(=O)N(C)C[C@H](OC)[C@H](C)CN(CCc2ccccc2)[C@H](C)CO3)c1	none (no result: C diff growth)
C[C@@H]1CN([C@H](C)CO)C(=O)c2cc(NC(=O)Nc3ccc(C(F)(F)F)cc3)ccc2O[C@@H](C)CCCCO[C@H]1CN(C)C(=O)Nc1ccc(F)cc1	none
C[C@H](CO)N1C[C@H](C)[C@H](CN(C)S(C)(=O)=O)Oc2ccc(NC(=O)Cc3ccccc3)cc2CC1=O	none
O=C([C@H]1[C@H](CO)[C@H]2Cn3c(ccc(C4=CCCC4)c3=O)[C@@H]1N2C(=O)c1ccncc1)N1CCOCC1	none (no result: Pf Dd2 growth)
COc1ccc(NC(=O)Nc2ccc3c(c2)C(=O)N([C@H](C)CO)C[C@@H](C)[C@@H](CN(C)S(=O)(=O)c2ccc(Cl)cc2)OCCCC[C@@H](C)O3)cc1	none (no result: T cruzi growth-1)
C[C@@H]1CN([C@@H](C)CO)C(=O)c2cc(NC(=O)Nc3ccccc3)ccc2O[C@@H](C)CCCCO[C@H]1CN(C)Cc1ccc(C(F)(F)F)cc1	none
C[C@H]1CCCCO[C@@H](CN(C)Cc2ccc3c(c2)OCO3)[C@@H](C)CN([C@@H](C)CO)C(=O)c2cc(NC(=O)CCC(F)(F)F)ccc2O1	none
C[C@@H]1CCCCO[C@H](CN(C)Cc2ccncc2)[C@@H](C)CN([C@@H](C)CO)C(=O)c2cc(NS(=O)(=O)c3cccs3)ccc2O1	none
COc1cccc(S(=O)(=O)N(C)C[C@H]2Oc3ncc(C#CCN(C)C)cc3C(=O)N([C@@H](C)CO)C[C@@H]2C)c1	none
C[C@H]1CCCCO[C@H](CN(C)Cc2ccncc2)[C@@H](C)CN([C@@H](C)CO)C(=O)c2cc(NS(=O)(=O)c3cccs3)ccc2O1	none
CC(C)CC#Cc1cnc2c(c1)C(=O)N([C@@H](C)CO)C[C@H](C)[C@@H](CN(C)Cc1ccccn1)O2	none
COc1ccccc1-c1ccc([C@@H]2[C@H](C#N)N(C(=O)CN(C)C)[C@H]2CO)cc1	none
COc1ccc(NC(=O)Nc2ccc3c(c2)C(=O)N([C@H](C)CO)C[C@H](C)[C@@H](CN(C)S(=O)(=O)c2ccc(Cl)cc2)OCCCC[C@H](C)O3)cc1	T cruzi growth-1 115.4 | T cruzi growth-2 104.3 | T cruzi growth-3 inactive | NIH3T3 tox inactive | 3T3 cytotox 2 inactive
C[C@H]1CN([C@@H](C)CO)S(=O)(=O)c2ccc(C3=CCCC3)cc2O[C@@H]1CN(C)C(=O)C1CCCCC1	T cruzi growth-1 105! | T cruzi growth-2 102! | T cruzi growth-3 inactive | NIH3T3 tox inactive | 3T3 cytotox 2 57!
